Assay outcomes (PubChem)
Most compounds without a hit are left out; they make up all but 3.3% or so of the library.
TbPYK inhibitor: inhibitors of Trypanosoma brucei pyruvate kinase; Potency, µM (series often up to 76.8 µM), most hits filed as inhibitors; 410,000 tested, 0.12% active; Q57TT1; TbPYK enzyme, Kinase-Glo Plus ATP luminescence, 45 min; further: nearly all actives have a fitted effect of over 50% in size
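ADP (130 uM final) triggers the TbPYK reaction after compound addition; incubation is 45 min at room temperature. Kinase-Glo Plus is then added and luminescence imaged. Normalized data are fitted to concentration-effect curves.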
LmPK inhibitor: LmPK (Leishmania mexicana) enzyme inhibition | Q27686 | purified LmPK, Kinase-Glo ATP luminescence, 1 h | Potency, µM (series often up to 57.5 µM), most hits filed as inhibitors | 290,000 tested, 0.37% active | AID 1721
Target sequence (Q27686 whole entry, looked up): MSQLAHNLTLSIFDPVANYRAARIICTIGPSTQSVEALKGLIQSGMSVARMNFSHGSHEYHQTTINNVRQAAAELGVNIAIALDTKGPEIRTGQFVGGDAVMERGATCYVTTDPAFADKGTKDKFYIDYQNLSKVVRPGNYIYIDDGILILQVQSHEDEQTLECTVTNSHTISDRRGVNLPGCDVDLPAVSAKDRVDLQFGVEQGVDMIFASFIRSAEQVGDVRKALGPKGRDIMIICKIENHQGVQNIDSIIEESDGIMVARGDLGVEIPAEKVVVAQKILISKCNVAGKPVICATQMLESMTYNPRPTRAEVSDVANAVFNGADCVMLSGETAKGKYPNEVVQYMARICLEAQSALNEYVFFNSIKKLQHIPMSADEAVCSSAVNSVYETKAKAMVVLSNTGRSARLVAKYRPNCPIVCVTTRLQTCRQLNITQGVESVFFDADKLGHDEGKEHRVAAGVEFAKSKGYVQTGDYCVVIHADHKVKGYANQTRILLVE
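0.1 nM LmPK, 0.5 mM PEP, 0.1 mM ADP; 50 mM imidazole pH 7.2, 7 mM MgCl2, 50 mM KCl; 1 h RT. Kinase-Glo luminescence readout, normalized to no-enzyme (full inhibition) and uninhibited wells.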
SARS PLpro yeast-1: SARS-CoV PLP inhibition in yeast. Potency, µM (top dose mostly 32.9 µM), usual class: activators. 330,000 tested, 0.19% active. S. cerevisiae expressing SARS-CoV PLpro, growth rescue; calls by dose curve; further: nearly all actives have a fitted effect of over 55% in size
Sm TGR block: S. mansoni TGR enzyme inhibition | Potency, µM (top dose mostly 114 µM), hits mostly inhibitors | Q962Y6 | purified TGR, DTNB reduction, TNB absorbance 405 nm | AID 485364 | 360,000 tested, 3% active; further: nearly all actives have a fitted effect of over 60% in size
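Kinetic colorimetric format: TGR-catalysed, NADPH-driven DTNB reduction monitored via TNB absorbance. Enzyme dispensed at 20 nM; compound exposure 15 min at room temperature before reaction start.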
RE007 growth inh: less growth of the S. pombe RE007 Vpr strain | S. pombe RE007 Vpr strain, BacTiter-Glo ATP luminescence, 24 h | Potency, µM (top dose mostly 92.2 µM), most hits filed as inhibitors | 360,000 tested, 0.21% active | AID 651644; active means well fitted falling curve with a large enough effect; inconclusive means small, poorly fitted or top-dose-only effect; inactive means no such curve, though single readings can be large or run the other way; further: nearly all actives have a fitted effect of over 50% in size
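Fission yeast RE007 carrying one integrated HIV-1 vpr copy, seeded at OD 0.01 in PMG+AL medium with 23 nL pinned compound. Grown 24 h at 30 degrees; viability read by BacTiter-Glo luminescence after 5 min.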
NS1 function inh: influenza NS1 inhibition. AID 2326. Potency, µM (doses to about 46.1 µM). 270,000 tested, 0.4% active; calls by dose curve; further: actives are rising curves; nearly all actives have a fitted effect of over 50% in size
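A cell-based growth assay was used: compounds that relieve NS1-induced slow growth of budding yeast raise OD600. Assay medium was yeast nitrogen base with ammonium sulphate and -URA supplement, pH 6.0, with 2% galactose.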
SARS PLpro yeast-2: Validates SARS-CoV PLpro inhibitor hits in yeast; yeast expressing SARS-CoV PLpro, growth phenotype rescue; 1,000 tested, 19% active; AID 652038; shares compounds with SARS PLpro yeast-1; calls only; call rule not given here
Numbers stand for hits; i = inactive; ? = inconclusive; nt = no result shown; + = active, no number; [ ] = remark or other dose. Unless noted, the call rests on the fitted dose curve; in most records, active means well fitted curve in the direction sought with a large enough effect; inconclusive means small, poorly fitted or top-dose-only effect, or another doubt; inactive means no such curve, though single readings can be large; an effect the other way counts as inactive or inconclusive.

SMILES	TbPYK inhibitor	LmPK inhibitor	SARS PLpro yeast-1	Sm TGR block	RE007 growth inh	NS1 function inh	SARS PLpro yeast-2
Cc1ccc(C(NC(=O)C(C)C)c2cc([N+](=O)[O-])c3cccnc3c2O)cc1 (configuration not stated)	i	i	?	i	i	i	?
CCOC(=O)CSc1nc2ccccc2c(=O)n1C	i	i	?	i	i	i	i
O=C(c1ccc(NC(=S)NCc2ccco2)cc1)N1CCCCC1	i	i	?	?	i	nt	i
C/C(CC(=O)NC1CCCCCC1)=N\NC(=O)c1cnccn1	i	i	3.55µM	i	i	i	i
C[C@H](CO)N1C[C@H](C)[C@@H](CN(C)Cc2ccc(-c3ccccc3)cc2)Oc2c(NC(=O)Nc3ccc4c(c3)OCO4)cccc2C1=O	i	nt	11µM	nt	i	nt	i
Cc1ccc([N+](=O)[O-])cc1NC(=O)C1CCN(S(C)(=O)=O)CC1	i	i	?	i	i	i	i
O=C(O)COc1ccccc1C(Nc1ccccn1)c1cc(Cl)c2cccnc2c1O (configuration not stated)	i	i	5.01µM	0.398µM	i	i	i
Cc1ccc2c(c1)-c1nc3ccccc3cc1C2=NC1CCCCC1	i	i	?	i	i	i	i
Cc1ccc2[nH]cc(C(=O)CCl)c2c1	i	i	nt	?	i	i	i
O=C(c1ccco1)N1CCN(c2c(-c3ccccc3)c3cc(Cl)ccc3[nH]c2=O)CC1	i	i	i	i	i	nt	nt
CCCC[C@]12Cc3cc(C#N)ccc3C(O1)c1c(c3cc(F)ccc3oc1=O)O2	nt	i[11.5 µM]	i[6.58 µM]	i[22.9 µM]	nt	i	nt
O=C(CCSc1ccccc1Cl)Nc1cccc([N+](=O)[O-])c1	i	i	i	i	i	i	nt
O=c1oc2ccc(F)cc2cc1-c1nc(-c2cccs2)no1	i	nt	nt	i	nt	nt	nt
Cc1cccc(NC(=O)NCC(c2cccnc2)N2CCOCC2)c1 (configuration not stated)	i	i	18µM	i	i	i	i
C[C@H](C(=O)c1ccncc1)c1ccccn1	nt	nt	nt	nt	nt	i	nt
COc1ccc(N(CC(=O)Nc2cc(Cl)ccc2OC)S(=O)(=O)c2c(C)noc2C)cc1	i	i	?	i	i	i	+
COc1ccccc1CNC(=O)Cn1c(=O)oc2cc(S(=O)(=O)N3CCC(C)CC3)ccc21	i	nt	nt	i	nt	nt	nt
O=C(N/N=C/c1cc([N+](=O)[O-])ccc1O)c1cc(-c2ccccc2)nc2ccccc12	i	i	nt	i	i	i	+
c1ccc(N2CCN(CCc3nnc4n3CCCCC4)CC2)cc1	i	i	?	i	i	i	i
CC(C)c1ccc(C2N=C(N)Nc3nc4ccccc4n32)cc1 (configuration not stated)	i	nt	nt	i	nt	nt	nt
Cn1c2ccccc2n2c(=O)c(=O)n(CC(=O)c3ccc(Cl)cc3)nc12	i	i	11µM	i	i	i	i
CCOC(=O)C1CCN(C(=O)CN(c2cc(Cl)ccc2OC)S(=O)(=O)c2ccccc2)CC1	i	i	?	i	i	i	i
O=C(NCC(c1cccnc1)N1CCN(c2ccccc2F)CC1)C1CCCCC1 (configuration not stated)	i	i	?	i	i	i	i
Cc1cscn1	i	nt	?	i	i	nt	i
CC(C)CC(=O)Nc1ccc(C(=O)Cn2nc(C(=O)O)c3ccccc3c2=O)cc1	i	i	12.6µM	i	i	i	i
SMILES	TbPYK inhibitor	LmPK inhibitor	SARS PLpro yeast-1	Sm TGR block	RE007 growth inh	NS1 function inh	SARS PLpro yeast-2
O=c1c(N2CCOCC2)nsnc1N1CCOCC1	i	i	?	i	i	i	i
Cc1cccc(CNC(=O)c2ccc(N3Cc4ccccc4Oc4ncccc43)s2)c1	i	nt	nt	i	nt	nt	nt
OCCOCCN1CCN(C(c2ccccc2)c2ccc(Cl)cc2)CC1 (configuration not stated)	i	i	i	i	i[18.4 µM]	i	nt
CCCC(=O)NC(c1ccc(C)cc1)c1ccc2cccnc2c1O (configuration not stated)	i	i	?	i	?	i	+
C[n+]1ccccc1/C=C/c1ccc([N+](=O)[O-])cc1	i	i	i	i	i	i	nt
Oc1cccc(-c2nc(-c3cccs3)c(-c3cccs3)[nH]2)c1	i	nt	nt	?	nt	nt	nt
COc1cccc(C(C2C(=O)CC(C)(C)CC2=O)C2C(=O)CC(C)(C)CC2=O)c1	i	i	i	?	i	i	nt
CCOC(=O)COc1c(Cl)cc(C2NC(=S)NC(c3ccccc3)=C2C(C)=O)cc1OCC (configuration not stated)	i	i	?	i	i	i	i
CS(=O)(=O)c1ccc(Cl)c(NC(=O)CSc2nncn2-c2ccccc2)c1	i	i	i	i	i	i	nt
COc1cc(/C=N/Nc2ccccc2[N+](=O)[O-])cc(OC)c1O	i	i	i	i	i	nt	nt
CCNC(=O)CN(c1ccccc1)S(=O)(=O)c1ccc(Cl)cc1	i	i	?	i	i	i	?
CCN1C(=O)[C@@H]2[C@@H]3CN(S(=O)(=O)c4ccc(C)cc4)[C@@H](c4ccccc4)[C@@H]3C(=O)C[C@@H]2C1=O	i	nt	nt	nt	i	nt	nt
Cc1cc(C(=O)NNC(=O)c2ccc(S(=O)(=O)N(C)C)cc2)c(C)o1	i	i	2.5µM	i	i	i	i
CC1(C)N=C(N)N=C(N)N1c1ccc(Cl)cc1	i	nt	nt	nt	nt	nt	nt
CC(=O)NC(c1ccc(Cl)cc1Cl)c1ccc2cccnc2c1O (configuration not stated)	i	i	?	i	i	i	i
O=c1[nH]c(=O)n(Cc2ccco2)c(O)c1/C=N/N1CCCCCC1	i	i	i	i	i	?	nt
Cc1cc(C(=O)N/N=C/c2cc([N+](=O)[O-])ccc2O)c2ccccc2n1	i	i	3.2µM	i	i	i	i
Cc1ccc2c(c1)c(=O)c(S(=O)(=O)c1ccc(C)c(C)c1)cn2CC(=O)Nc1ccccc1	i	nt	nt	i	nt	nt	nt
Nc1ncnc2c1ncn2[C@H]1O[C@@H](C(=O)O)[C@@H](O)[C@H]1O	nt	nt	nt	nt	nt	i	nt
O=C(CSCc1cccc(Br)c1)NC1CC1	i	i	?	i	i	i	i
CCOc1ccc(CNC(=O)C2CCN(S(=O)(=O)c3ccc4c(c3)CCCC(=O)N4)CC2)cc1	i	i	?	i	i	i	+
COc1ccc(N2CCN(C(CNS(=O)(=O)c3c(C)cc(C)cc3C)c3ccco3)CC2)cc1 (configuration not stated)	i	nt	nt	i	nt	nt	nt
CCCn1c(NC(=O)c2cccc(C)c2C)nc2ccccc21	i	i	?	i	?	i	i
Cc1ccc(C(=O)NC(=S)Nc2cccc3nsnc23)cc1	?	i	i	?	i	i	nt
CCC(=O)N1CCc2cc(Br)cc(S(=O)(=O)N3CCC(C(=O)Nc4ccccc4F)CC3)c21	i	nt	nt	i	nt	nt	nt
